# Source: PubChem BioAssay AID1851 (National Center for Advancing Translational Sciences (NCATS), 2009)
# Several values for one entry are separate records, joined by “and”; a condition that tells them apart may be missing. Identical values can stand only once. Among all 16,000 compounds or so, about 5,100 (32%) were called active. Inconclusive results (about 25%) are left out. Calls follow the shape of the dose curve; as a rule, active = well fitted curve in the direction sought with a large enough effect; inconclusive = small, poorly fitted or top-dose-only effect, or effect the other way; inactive = no such curve, though single readings can be large or run the other way. The list shows a part of the results.
# Biological target: Cytochrome P450 3A4 (Homo sapiens) (UniProt P08684)
# Experiment: Cytochrome panel assay with activity outcomes
# Settings: recombinant CYP, pro-luciferin dealkylation, luminescence, p450-cyp3a4; series mostly up to 57.1 µM; activity, negative = inhibition: at the top concentration
# % is scaled to controls: 0 for no effect and ±100 for the full control effect.
# Cytochrome P450 3A4 (Homo sapiens), sequence (P08684 whole entry, looked up): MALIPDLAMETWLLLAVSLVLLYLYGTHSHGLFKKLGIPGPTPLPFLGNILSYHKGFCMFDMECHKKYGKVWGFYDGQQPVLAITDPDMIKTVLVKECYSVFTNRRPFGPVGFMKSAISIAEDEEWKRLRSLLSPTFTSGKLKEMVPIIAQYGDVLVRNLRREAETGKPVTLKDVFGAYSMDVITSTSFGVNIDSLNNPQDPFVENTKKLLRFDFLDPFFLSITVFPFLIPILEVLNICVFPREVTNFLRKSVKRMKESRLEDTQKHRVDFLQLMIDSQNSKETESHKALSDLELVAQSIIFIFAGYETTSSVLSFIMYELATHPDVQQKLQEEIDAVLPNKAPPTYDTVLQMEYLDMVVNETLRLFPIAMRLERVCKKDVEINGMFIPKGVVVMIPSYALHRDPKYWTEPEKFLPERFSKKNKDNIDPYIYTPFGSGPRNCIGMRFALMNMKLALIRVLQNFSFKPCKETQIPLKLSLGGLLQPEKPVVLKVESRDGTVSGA
Compound,"activity, negative = inhibition",AC50
O=C(O)/C=C/c1cn(-c2ncc(C(F)(F)F)cc2Cl)c2ccccc12,-5.59% (inactive),–
CCC(CC)C(=O)Nc1cccc(/C(C)=N\NC(=O)c2ccc(C)s2)c1,–,7.94 µM (active)
CC(C)(C)NC(=O)C(=O)N/N=C/c1ccc(Br)cc1,8.12% (inactive),–
C[N@+]1(CCC(=O)c2ccccc2)CC[C@H]2CC[C@H](C2)C1,-5.07% [at 11.4 µM] (inactive),–
C=CCn1c(SCC(=O)N2CC(=O)Nc3ccccc32)nc2scc(-c3ccccc3)c2c1=O,–,2.82 µM (active)
NC(N)=N/N=C\c1ccc(C2CCNCC2)cc1,-4.2% [at 11.4 µM] (inactive),–
Cc1noc(C)c1-c1nccc(N2CCN(C)CC2)n1,1% (inactive),–
CCOC(=O)c1sc2nc(CC(=O)OC)nc(NCc3ccc(F)cc3)c2c1C,–,4.47 µM (active)
O=C1C(C2=NC(C(=O)O)C3C(=O)N(c4ccc(Cl)cc4)C(=O)C23)=C(O)c2ccccc21 (configuration not stated),16.7% (inactive),–
O=c1[nH]cc(CS(=O)(=O)Cc2c[nH]c(=O)[nH]c2=O)c(=O)[nH]1,-10.9% [at 11.4 µM] (inactive),–
c1ccc(CCc2cccnc2)nc1,-27.8% [at 11.4 µM] (inactive),–
Cc1nc(NC(=O)c2ccccc2)sc1-c1csc(Nc2ccc(Cl)cc2)n1,3.11% [at 2.29 µM] (inactive),–
CCN1C(=O)C(CC(=O)Nc2ccc(OC)cc2)N(Cc2cccs2)C1=S (configuration not stated),–,3.98 µM (active)
COC(=O)c1cc(Br)c(=O)n(CCc2ccc(O)cc2)c1,–,15.8 µM (active)
NS(=O)(=O)c1cc2c(cc1Cl)=NC(CCC(=O)O)=NS=2(=O)O,15.3% [at 11.4 µM] (inactive),–
CCc1cccc(C)c1NC(=O)CSc1nc2ccc(N3C(=O)c4ccccc4C3=O)cc2s1,–,4.47 µM (active)
CN(C)CCCNC(=O)c1cc2c3ccccc3n(C)c2s1,-25.3% (inactive),–
CCNc1ncc2nc(-c3ccc(F)cc3)c(=O)n(C[C@H]3CCCO3)c2n1,-18.2% (inactive),–
CCCOc1cc(N)ccc1C(=O)OCCN(CC)CC,-30.4% [at 25.6 µM] (inactive),–
O=C(O)CC(c1ccccc1)n1cnnn1 (configuration not stated),19% (inactive),–
Cc1ccccc1-c1cncnc1NCCN1CCOCC1,–,1.58 µM (active)
COc1ccc(CCNC(=O)COc2ccc(S(=O)(=O)NC3CCCCC3)cc2Cl)cc1,–,7.08 µM (active)
O=C(O)CCC(O)=C1S(=O)(=O)OCCOS1(=O)=O,2.08% [at 11.4 µM] (inactive),–

Compound,"activity, negative = inhibition",AC50
NC(=O)C1=CN([C@@H]2O[C@@H](COP(=O)(O)OP(=O)(O)OC[C@@H]3O[C@H](n4cnc5c(N)ncnc54)[C@@H](OP(=O)(O)O)[C@@H]3O)[C@H](O)[C@@H]2O)C=CC1,0.506% (inactive),–
CC(C)c1ccc(/C=C2\C=C(c3ccc4ccccc4c3)OC2=O)cc1,-9.49% [at 11.4 µM] (inactive),–
Cc1cc(Cl)nc(NC(=O)CSc2ccc(Cl)cc2)n1,-7.2% [at 11.4 µM] (inactive),–
CC(C)c1ccc(OCc2ccc(C(=O)N3CCN(c4ccccn4)CC3)cc2)cc1,-15.4% (inactive),–
CC(=O)OC[C@H]1O[C@@H](O/N=C\[C@@H](C)[C@H](OCc2ccccc2)C(C)C)[C@H](OC(C)=O)[C@@H](OC(C)=O)[C@H]1OC(C)=O,-74.7% [at 11.4 µM] (inactive),–
Nc1[nH]n2c(=O)c3c(nc2c1N=Nc1ccccc1)CCCC3,–,5.01 µM (active)
O=C(Nc1cccc(F)c1)Nc1ccccn1,-1.91% (inactive),–
Cn1cccc1C(=O)N1CCC2(CCCN(c3cccc(-c4ccccc4)c3)C2)CC1,–,10 µM (active)
O=C1CC(N(O)C2CC(=O)N(Cc3ccccc3)C2=O)C(=O)N1Cc1ccccc1 (configuration not stated),–,10 µM (active)
CN1CCN(C(=O)c2ccc3c(=O)n4c(nc3c2)CCCCC4)CC1,–,inactive
COc1ccccc1CNc1ncnc2ccc(-c3c(C)noc3C)cc12,–,12.6 µM (active)
N#Cc1ccccc1-c1ccc2ncnc(NC3CC3)c2c1,–,2 µM (active)
COc1ccc([N+](=O)[O-])cc1N(CC(O)CN(CC(C)C)CC(C)C)S(=O)(=O)c1ccccc1 (configuration not stated),–,1.12 µM (active)
OC[C@H]1NC[C@H](O)[C@@H](O)[C@H]1O,-7.16% (inactive),–
Cc1cnn(CCC(=O)NNC(=S)Nc2cccc(Cl)c2)c1,–,12.6 µM (active)
O=C(CCNS(=O)(=O)c1ccc2c(c1)CCC(=O)N2)NCc1ccc2c(c1)OCO2,–,1.41 µM (active)
CNc1ncncc1-c1ccccc1C(F)(F)F,–,0.794 µM (active)
COC(=O)c1cc2n(n1)CCN(Cc1ccccc1F)C2=O,17.9% [at 2.29 µM] (inactive),–
O=S(=O)(c1ccccc1)N1CCC2(CC1)CN(c1ncccn1)C2,3.08% (inactive),–
O=C(NCc1ccco1)c1cc(C(=O)C2CC2)c[nH]1,2.35% (inactive),–
CS(=O)(=O)Nc1cccc(-c2cc(NCc3ccccc3)ncn2)c1,–,15.8 µM (active)
CN(C)N1C(N)=C(C#N)C(c2cccnc2)C2=C1CC(C)(C)CC2=O (configuration not stated),–,2.24 µM (active)
Cc1ccc(S(=O)(=O)N[C@H]2COC(=O)C/C=C\[C@H](C)[C@@H](NS(=O)(=O)c3ccc(C)cc3)COC(=O)C/C=C\[C@@H]2C)cc1,–,3.98 µM (active)

Compound,"activity, negative = inhibition",AC50
CC(C)(C)OC(=O)COc1cc(OCC(=O)OC(C)(C)C)c2c(=O)cc(-c3ccccc3)oc2c1,–,inactive
O=C(CSc1nc2ccccc2c(=O)n1NC(=O)Cc1ccccc1)NCc1ccccc1Cl,–,5.62 µM (active)
Oc1ccc2ccccc2c1C=NCc1c(O)ccc2ccccc12,-15.3% [at 11.4 µM] (inactive),–
N/N=C1/CC(=O)NC(=O)N1,-21.1% [at 11.4 µM] (inactive),–
c1ccc2oc(C3=NCCN3)cc2c1,-11.9% (inactive),–
CS(=O)(=O)Nc1c(O)ccc2c1CCC[C@H]2C1=NCCN1,-4.57% (inactive),–
CCOc1cc(NC(=S)NCC2CCCO2)c(OCC)cc1NC(=O)c1ccccc1C (configuration not stated),–,12.6 µM (active)
COCCn1c(=O)c(-c2cn(C)c3ccccc23)nc2cnc(Oc3ccc(OC)cc3)nc21,–,3.98 µM (active)
CCOC(=O)N1CCN(C(=O)c2cnc3n(c2=O)CCS3)CC1,-1.95% (inactive),–
Cc1cc2nnc(SCCCCN3C(=O)c4ccccc4C3=O)n2c2ccccc12,–,6.31 µM (active)
O=C1C2Sc3[nH]c(=O)sc3C(c3ccccc3)C2C(=O)N1c1ccccc1 (configuration not stated),–,7.94 µM (active)
O=S(=O)(c1cccc2c(Cl)cccc12)N1CCCNCC1,–,5.01 µM (active) and 3.98 µM (active)
CN(C)C(=O)c1ccc(-c2nc(NCc3cccs3)c3ccccc3n2)cc1,–,15.8 µM (active)
Clc1ccc([C@H](Cn2ccnc2)OCc2csc3c(Cl)cccc23)c(Cl)c1,–,0.794 µM (active)
CCCC(CCC)C(=O)NNc1cc(=O)c2c(=O)n(C)c(=O)n(C)c2[nH]1,-11.1% (inactive),–
COc1ccc(CNC(=O)c2csc(Cc3ccc(OC)cc3)n2)cc1,–,3.16 µM (active)
N[C@@H](C(=O)O)[C@H](CC(=O)O)c1ccc(Cl)cc1,-10.4% (inactive),–
COC(=O)[C@H](C)[C@H]1C[C@]1(C)[C@H](NC(=O)OCc1ccccc1)c1ccccc1,–,7.94 µM (active)
O=C1[C@H]2[C@H]3[C@H](O)[C@H](O)C/C(=N/OCc4ccccc4)[C@H]3CC[C@@H]2C(=O)N1Cc1ccc2c(c1)OCO2,–,1 µM (active)
C=C(C)C(=O)N1CC2(CC(c3cccc(NC(=O)c4ccccc4)c3)=NO2)C[C@@H]1C(N)=O (some centres not stated),14.3% (inactive),–
CCCN1C(=O)/C(=C/c2ccc(C)s2)SC1=Nc1ccc(OC)cc1,–,14.1 µM (active)
Cc1[nH]nc(N2CCCCCC2)c1[N+](=O)[O-],-25.9% (inactive),–
CN(C(=O)COc1cccc(Br)c1)C1CCS(=O)(=O)C1 (configuration not stated),-25.4% (inactive),–

Compound,"activity, negative = inhibition",AC50
COc1ccc(C2C(C(=O)N3CCOCC3)c3ccccc3C(=O)N2c2ccc(OC)cc2)cc1 (configuration not stated),–,8.91 µM (active)
O=C(CCNc1cccc(Cl)c1)c1cccs1,–,14.1 µM (active)
Oc1cc(O)c2c(c1)O[C@@H](c1ccc(O)c(O)c1)[C@H](O[C@@]1(c3cc(O)c(O)c(O)c3)Oc3cc(O)cc(O)c3[C@H](O)[C@@H]1O)C2,-19.7% [at 11.4 µM] (inactive),–
Cn1cccc1C(=O)N1CCC2(CC1)CN(Cc1ccc(C#N)cc1)C2,16.5% (inactive),–
COc1ccccc1N1CCN(C[C@@H]2CN3C(=O)N(C)c4ccccc4C3=N2)CC1,–,15.8 µM (active)
Nc1nnc(C(c2ccccc2)c2ccccc2)s1,13.5% (inactive),–
c1ccc(CCNc2nnnn2-c2ccccc2)cc1,-3.75% [at 2.29 µM] (inactive),–
Cn1c(=O)c(-c2cccs2)nc2cncnc21,–,7.94 µM (active)
COc1ccc(NC(=O)C2CCN(C(=O)c3cccs3)CC2)c(OC)c1,–,28.2 µM (active)
CC(C)=CC(=O)Nc1nnc(C(C)C)s1,15.7% [at 2.29 µM] (inactive),–
Cc1ccc(S(=O)(=O)N[C@H](CN)C(=O)O)cc1,-20.1% [at 11.4 µM] (inactive),–
O=C(Cn1nnc(-c2ccccc2)n1)OCc1ccccc1,-7.55% (inactive),–
Clc1ccccc1C(Nc1ncccn1)Nc1ncccn1,4.33% [at 11.4 µM] (inactive),–
O=C(O)CCNc1ccccc1C(=O)O,-9.69% [at 11.4 µM] (inactive),–
CN(Cc1ccccc1)C(=O)CC(c1ccccc1)c1cc(Cl)ccc1O (configuration not stated),–,14.1 µM (active)
N#Cc1c(-c2ccccc2)no[n+]1[O-],–,12.6 µM (active)
COC(=O)N1CCC2(CCN(C(=O)Nc3ccc(OC)cc3)CC2)CC1,14.5% (inactive),–
CN(C)Cc1ccccc1-c1ccc2ncnc(NC3CCNCC3)c2c1,-12.9% (inactive),–
CCCCNC(=O)C1CCN(Cc2ccccn2)CC1,-14.9% (inactive),–
CCN(CC)C[C@@H]1CCCCN1CC(=O)N1c2ccccc2C(=O)Nc2cccnc21,–,12.6 µM (active)
CCCCN(C(=O)NC(=O)Nc1ccccc1OCC)S(C)(=O)=O,-18.4% (inactive),–
Cc1cc(NC(=O)C2=C(O)c3ccccc3S(=O)(=O)N2C)no1,-4.95% [at 25.6 µM] (inactive),–
CC(=O)Nc1ccc(NC(=O)Cn2c(-c3ccc(F)cc3)cnc2SCC(=O)Nc2c(C)cccc2C)cc1,–,3.16 µM (active)
